Screens (PubChem BioAssay)
An excerpt weighted towards active compounds, which were near 4.1% of everything screened.
PolyA inh: polyadenylation inhibitors in yeast reporter cells, primary screen, luminescence, S. cerevisiae | AID 1875, 2009 | S. cerevisiae SKY197-pL101 polyadenylation reporter, beta-gal luminescence; efflux-impaired pdr1/pdr3 knockout yeast; score 100 = 6 SD above DMSO | activity score, % at 12 µM | actives 0.02% (n = 300,000);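 active = lowest replicate activity score at least 50, where 100 means six control SD above control mean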;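 note: yeast exposed to compound for 9 h at 30 °C; higher score means more reporter readthrough which indicates perturbed polyadenylation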
M18AAP inhibitor: PfM18AAP inhibitors, malaria aminopeptidase, primary screen, biochemical, QFRET, recombinant enzyme | M18 aspartyl aminopeptidase (Plasmodium falciparum 3D7) | H-Glu-NHMec fluorogenic cleavage | inhibition, % at 7.35 µM | actives 1.2% (n = 290,000);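 active = inhibition above the campaign mean inhibition over all tested compounds plus 3 SD, cut at about 28% in these data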;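 note: 0% = plate median of test compound wells and 100% = 2 mM ZnCl2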
IDE cell activ: human IDE activators in live cells, primary screen, fluorescence polarization, HEK cells, FAbeta-B substrate; Insulin-degrading enzyme (Homo sapiens), P14735; FAbeta-B cleavage; 0% vehicle, 100% cell-free pure enzyme wells; activation, % at 5.96 µM; actives 0.073% (n = 340,000);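 active = activation above the mean of all tested compounds plus 3 SD, set per screening campaign, cut at about 17% in these data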
Target sequence (P14735 whole entry, looked up): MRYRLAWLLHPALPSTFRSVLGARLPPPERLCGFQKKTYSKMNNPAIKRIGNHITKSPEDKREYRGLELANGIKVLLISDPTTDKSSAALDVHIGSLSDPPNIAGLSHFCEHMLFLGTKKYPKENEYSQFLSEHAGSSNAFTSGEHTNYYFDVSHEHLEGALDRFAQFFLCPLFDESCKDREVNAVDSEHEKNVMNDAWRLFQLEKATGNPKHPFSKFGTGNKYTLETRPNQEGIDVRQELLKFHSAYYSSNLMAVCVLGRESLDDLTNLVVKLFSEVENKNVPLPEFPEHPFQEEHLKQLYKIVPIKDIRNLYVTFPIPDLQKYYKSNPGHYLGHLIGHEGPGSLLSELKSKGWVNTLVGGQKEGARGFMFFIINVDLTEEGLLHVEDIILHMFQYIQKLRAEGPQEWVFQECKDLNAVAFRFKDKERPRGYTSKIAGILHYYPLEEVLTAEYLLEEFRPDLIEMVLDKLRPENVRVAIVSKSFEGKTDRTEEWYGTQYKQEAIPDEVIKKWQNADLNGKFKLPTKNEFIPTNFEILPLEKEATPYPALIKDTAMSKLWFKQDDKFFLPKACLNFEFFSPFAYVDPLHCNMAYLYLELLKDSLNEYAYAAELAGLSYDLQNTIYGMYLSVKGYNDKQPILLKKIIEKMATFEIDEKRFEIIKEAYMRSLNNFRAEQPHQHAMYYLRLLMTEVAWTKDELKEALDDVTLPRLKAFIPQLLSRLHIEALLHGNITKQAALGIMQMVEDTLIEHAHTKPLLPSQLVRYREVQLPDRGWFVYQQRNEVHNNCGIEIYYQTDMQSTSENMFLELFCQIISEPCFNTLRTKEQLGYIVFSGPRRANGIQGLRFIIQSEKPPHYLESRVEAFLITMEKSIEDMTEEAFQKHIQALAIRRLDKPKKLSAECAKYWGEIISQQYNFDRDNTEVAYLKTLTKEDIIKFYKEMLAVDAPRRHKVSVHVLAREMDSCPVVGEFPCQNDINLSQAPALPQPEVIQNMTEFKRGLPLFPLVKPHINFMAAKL
CaV13 ICDI inh: Disruptors of the CACNA1D IQ motif to Ca2+-dependent inactivation inhibitor domain association, primary screening, Förster resonance energy transfer in intact living …; AID 743397; inhibition, % at 12.3 µM; HEK cells, CFP/YFP FRET ICDI-IQ, plate reader, 10 min; percent FRET-ratio fall versus neutral wells; actives 0.098% (n = 340,000);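 active = mean replicate inhibition of at least 30% and at least 1% of replicates passing that level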;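 note: 0% = median of the neutral control wells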
ALR H2O2 inh: inhibitors of human ALR sulfhydryl oxidase, primary screen, biochemical, H2O2 detection, HRP-luminol luminescence, single point; purified ALR, DTT oxidation; FAD-linked sulfhydryl oxidase ALR (Homo sapiens), P55789; actives 3.8% (n = 290,000); inhibition, % (test concentration not listed);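 active = mean replicate inhibition above about 79%, with every replicate also reaching it, limit read from the data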
IDE inh: human IDE inhibitors in live cells, primary screen, fluorescence polarization, HEK cells, FAbetaB substrate | Insulin-degrading enzyme (Homo sapiens), P14735 | FAbetaB cleavage | inhibition, % at 5.59 µM | actives 0.41% (n = 320,000);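 active = percent inhibition above the average of all tested compounds plus 3 SD, set per screening campaign, cut at about 16% in these data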;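 note: IDE supplied by intact live HEK cells; FP after avidin binding of uncleaved biotin substrate so inhibition keeps polarization high; 0% = DMSO wells and 100% = 60 µM reference IDE inhibitor Ii1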
* hit, by the source's call.

Cc1ccc(-n2c(-c3cnccn3)n[nH]c2=S)cc1 was read as PolyA inh 2, M18AAP inhibitor 14, IDE cell activ -3, CaV13 ICDI inh -8, ALR H2O2 inh 88* and IDE inh 0.
CCOc1ccccc1NC(=O)C1CCN(C(=O)C2CC(=O)N(c3ccc(C)cc3)C2)CC1 (stereo unspecified) was read as PolyA inh 12, M18AAP inhibitor 0, IDE cell activ 3, CaV13 ICDI inh -2, ALR H2O2 inh 0 and IDE inh 3.
`Cc1cc(=O)oc2cc(OCCSCCN3CCCC3)ccc12` gave PolyA inh 13, M18AAP inhibitor -5, CaV13 ICDI inh 2, ALR H2O2 inh 98* and IDE inh 2.
`Cc1ccc(NC2CCCN(C(=O)c3cccc(-c4ncc[nH]4)c3)C2)cc1C` (stereo unspecified) gave PolyA inh -7, M18AAP inhibitor 1, IDE cell activ -3, CaV13 ICDI inh -14, ALR H2O2 inh 97* and IDE inh 5.
C=CC[C@@H](Cc1ccc(F)cc1)C(=O)OC[C@@H]1CCCN1C(=O)[C@H](CC=C)CC(=O)NCCO was read as IDE cell activ 1, CaV13 ICDI inh -5, ALR H2O2 inh -6 and IDE inh 0.
`Nc1cc(N)nc(SCC(=O)c2ccccc2)n1` gave PolyA inh 36, M18AAP inhibitor 2, IDE cell activ 1, CaV13 ICDI inh -5, ALR H2O2 inh 99* and IDE inh 0.
C/C(=N\Nc1nccnc1Cl)c1ccc(F)cc1 was read as PolyA inh -17, M18AAP inhibitor 14, IDE cell activ -1, CaV13 ICDI inh -7, ALR H2O2 inh 2 and IDE inh 7.
For COc1cc(CC(=O)OCC(=O)Nc2cc([N+](=O)[O-])ccc2F)cc(OC)c1OC the results were PolyA inh -2, M18AAP inhibitor 2, IDE cell activ 1, CaV13 ICDI inh -5, ALR H2O2 inh 7 and IDE inh -2.
`O=C1CSC(=S)N1/N=C/c1ccc(C(F)(F)F)cc1` gave PolyA inh -23, M18AAP inhibitor 31*, IDE cell activ -3, CaV13 ICDI inh -2 and IDE inh 6.
`CC(=O)N1CCN(C(=S)NC(=O)c2c(-c3ccccc3Cl)noc2C)CC1` gave PolyA inh -4, M18AAP inhibitor 6, IDE cell activ 2, CaV13 ICDI inh -4, ALR H2O2 inh 95* and IDE inh -7.
COc1ccc(CN(C)C(=O)[C@H]2O[C@@H](n3ccc(=O)[nH]c3=O)[C@H](O)[C@@H]2O)cc1OC was read as CaV13 ICDI inh -3.
`COc1ccc(N2CCN(Cc3nc4ccccc4n3C)CC2)cc1` gave PolyA inh 2, M18AAP inhibitor 3, IDE cell activ 1, CaV13 ICDI inh -3, ALR H2O2 inh 89* and IDE inh -2.
Screening CN(c1ccccc1)S(=O)(=O)c1cccc(NC(=O)COc2cccc([N+](=O)[O-])c2)c1 returned IDE cell activ 18*, CaV13 ICDI inh -2, ALR H2O2 inh 0 and IDE inh 4.
CCOC(=O)c1c(C)[nH]c(C)c1C(=O)COC(=O)c1ccc(Cl)c(S(N)(=O)=O)c1 was read as PolyA inh 6, M18AAP inhibitor 3, IDE cell activ 4, CaV13 ICDI inh -3, ALR H2O2 inh -25 and IDE inh 8.
For Nc1ccc2c(=O)[nH][nH]c(=O)c2c1 the results were IDE cell activ -5 and CaV13 ICDI inh -5.
For CCOC(=O)N1CCN(C(=O)CSCC(=O)Nc2nc(-c3ccccc3)cs2)CC1 the results were PolyA inh -6, M18AAP inhibitor -6, IDE cell activ -14, CaV13 ICDI inh -5 and IDE inh 3.
O=c1[nH]c(SCc2ccccc2Cl)nc2[nH]ncc12 was read as PolyA inh 12, M18AAP inhibitor 48*, IDE cell activ 3, CaV13 ICDI inh -5, ALR H2O2 inh -20 and IDE inh 5.
For N#Cc1ccc(/C=C\c2nccc3c2[nH]c2ccccc23)cc1 the results were PolyA inh -7, M18AAP inhibitor 3, IDE cell activ 0, CaV13 ICDI inh 38*, ALR H2O2 inh 12 and IDE inh 3.
For CCOC(=O)N1CCN(C(=O)C(=O)N/N=C/c2ccc(OC)cc2OC)CC1 the results were PolyA inh 1, M18AAP inhibitor -8, IDE cell activ 8, CaV13 ICDI inh -1, ALR H2O2 inh -4 and IDE inh -3.
`O=C1OC(/C(=C\Nc2ccc(F)cc2F)[N+](=O)[O-])c2ccccc21` (stereo unspecified) gave PolyA inh 9, M18AAP inhibitor 47*, IDE cell activ -5, CaV13 ICDI inh -6, ALR H2O2 inh 97* and IDE inh 5.
Screening C/C(=N\NC(=O)c1ccc(N/N=C(\C)c2ccncc2)cc1)c1ccncc1 returned PolyA inh 7, M18AAP inhibitor -12, IDE cell activ -1, CaV13 ICDI inh 3, ALR H2O2 inh 98* and IDE inh -2.
`CCOC(=O)N1CCN(CC(O)COc2ccccc2C(C)C)CC1` (stereo unspecified) gave M18AAP inhibitor -9, IDE cell activ 5, CaV13 ICDI inh 0, ALR H2O2 inh -3 and IDE inh 4.
CCCCC(CC)CN1CN(CC(CC)CCCC)CC(C)(N)C1 (stereo unspecified) was read as IDE cell activ 2 and CaV13 ICDI inh -5.
COc1cc(C2C3=C(CC(C)(C)CC3=O)N(C)C3=C2C(=O)CC(C)(C)C3)cc(Br)c1O was read as PolyA inh 2, M18AAP inhibitor 14, IDE cell activ 0, CaV13 ICDI inh 35* and IDE inh -1.
`COc1cc(/C=N/Nc2ccccn2)cc(OC)c1O` gave PolyA inh -21, M18AAP inhibitor 16, IDE cell activ 5, CaV13 ICDI inh 8, ALR H2O2 inh 99* and IDE inh 8.
Nc1[nH]c(C(=O)c2ccc(Br)cc2)c(-c2ccncc2)c1C(=O)NCCc1c[nH]c2ccccc12 was read as CaV13 ICDI inh -14.
For Cn1cnnc1SCC(=O)NNC(=O)c1ccc([N+](=O)[O-])cc1 the results were IDE cell activ -1, CaV13 ICDI inh -9, ALR H2O2 inh -9 and IDE inh -2.
